Assay outcomes: PubChem, National Center for Advancing Translational Sciences (NCATS)
ERG Ets-DNA blk: qHTS for Small Molecule Inhibitors of the ERG Ets/DNA interaction | hit rate 0.028% among 370,000 | Potency, µM (series often up to 76.9 µM), for the others: top-dose FP activity, negative = inhibition, most hits filed as inhibitors | fluorescence polarization, His-ERG Ets domain / labelled DNA | Transcriptional regulator ERG (Homo sapiens), P11308; active = well fitted inhibition curve with a large enough effect in the polarisation, with a control signal flat; inconclusive = small, poorly fitted or top-dose-only effect, or effect the other way, or a change in a side signal; inactive = no such curve, though single readings can be large or run the other way; the % refers to the polarisation;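 also: polarization taken with two DNA probes labelled with fluorescein and Texas red; potency is read from the fitted curve at half-maximal effect; % of control where 0% means no effect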
Target sequence (P11308 whole entry, looked up, the tested form may be a part): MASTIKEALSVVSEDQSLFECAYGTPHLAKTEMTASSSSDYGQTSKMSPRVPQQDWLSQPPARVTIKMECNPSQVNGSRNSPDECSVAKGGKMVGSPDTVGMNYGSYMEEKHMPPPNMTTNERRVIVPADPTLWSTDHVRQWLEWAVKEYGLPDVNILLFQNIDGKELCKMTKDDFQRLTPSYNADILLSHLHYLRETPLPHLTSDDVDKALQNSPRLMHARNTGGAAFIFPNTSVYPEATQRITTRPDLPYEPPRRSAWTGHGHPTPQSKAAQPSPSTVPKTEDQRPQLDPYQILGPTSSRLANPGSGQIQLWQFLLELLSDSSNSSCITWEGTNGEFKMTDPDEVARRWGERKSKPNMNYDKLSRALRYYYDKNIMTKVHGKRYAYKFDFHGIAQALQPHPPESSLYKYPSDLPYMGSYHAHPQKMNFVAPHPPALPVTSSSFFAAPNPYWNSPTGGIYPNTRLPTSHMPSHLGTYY
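His-tagged ERG Ets domain (1 uM in the protein solution; 300mM KCl, 50mM Tris-HCl, 1mM EDTA, 1mM DTT, pH 7.5) received compound, then a probe mix of 5 nM fluorescein-DNA and 100nM Texas-615-DNA. Fluorescence polarization was read for both dyes.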
Nrf2 inh: Nrf2 qHTS screen for inhibitors; A549 ARE-Fluc reporter, luciferase luminescence, 18-24 h; Potency, µM (doses to about 46 µM), for inactives: top-dose activity change, negative = inhibition, hits mostly inhibitors; hit rate 2.1% among 360,000; also: potency is read from the fitted curve at half-maximal effect; % is scaled to controls: 0 for no effect and ±100 for the full control effect; nearly all actives have a fitted effect of over 60% in size
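In this cell-based qHTS, ARE-driven firefly luciferase in A549 cells reports Nrf2 activity; the luminescent signal after BugLite lysis is the measured value, with a prior CellTiter-Fluor read for cell health.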
Nrf2 ARE act: qHTS of Nrf2 Activators; hit rate 0.31% among 410,000; Potency, µM (series often up to 46.1 µM), for inactives: at the highest dose activation, hits mostly activators; AREc32 ARE-luciferase reporter (MCF7-derived line), luminescence, 24 h; also: potency is read from the fitted curve at half-maximal effect; % of control where 0% means no effect; nearly all actives have a fitted effect of over 65% in size
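Cells of the AREc32 ARE-luciferase line are plated in OPTI-MEM containing 5% FBS and left overnight at 37 deg C. Compounds are pinned in, incubation continues 24 hr, and firefly luciferase signal is then measured.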
LDHA block: qHTS assay for inhibitors of human lactate dehydrogenase; L-lactate dehydrogenase A chain (Homo sapiens), P00338; purified LDHA, NADH/diaphorase-resazurin fluorescence; hits give low values; activity change, % (values are at about 110 or 230 µM); hit rate 0.15% among 480,000; AID 1347041, 2019; in the data active = activity change below about -30%; inconclusive = mostly about -25% to -30%;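 also: plate controls were DMSO wells for no effect and wells without enzyme for full effect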
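Human LDH5 at 2 nM final in Tris HCl pH 7.4 with 0.06 mM NADH and 0.2 mM pyruvate, reacted 5 minutes at room temperature. Remaining NADH coupled via diaphorase/resazurin; resorufin fluorescence read at 0 and 20 minutes, normalized to enzyme-free and DMSO wells.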
A549 viability: Nrf2 qHTS screen for inhibitors: counterscreen for cytotoxicity; A549 ARE-Fluc cells, CellTiter-Fluor viability, 18-24 h; Potency, µM (titrated, usually from 46 µM), inactives show at the highest dose activity change, negative = cytotoxicity, most hits filed as inhibitors; hit rate 0.16% among 390,000; AID 504648, 2011; also: potency is read from the fitted curve at half-maximal effect; % is scaled to controls: 0 for no effect and ±100 for the full control effect
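A549 ARE-Fluc cells in 5% FBS OPTI-MEM, 5000 cells/well, rested 2 h then exposed to compounds in concentration-response for 18-24 h at 37 °C. Viability by CellTiter-Fluor fluorescence (Ex 405/Em 525) after 30 min; luciferase luminescence (BugLite, 15 min, RT) read afterwards.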
12-LOX inh: Primary qHTS assay for inhibitors of human arachidonate 12S-lipoxygenase (ALOX12): Round 2; purified 12hLO, xylenol orange hydroperoxide absorbance; Potency, µM (highest dose often 108 µM), without a hit: at the highest dose activity change, negative = inhibition, actives largely listed as inhibitors; hit rate 1.1% among 580,000; AID 1671190, 2021; also: potency is read from the fitted curve at half-maximal effect; % is scaled to controls: 0 for no effect and ±100 for the full control effect
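Hydroperoxide product was detected by ferrous iron/xylenol orange as the 573 to 405 nm absorbance ratio. Arachidonic acid at 40 uM (final) was turned over for 30 min at room temperature by 150 nM human 12hLO, pH 7.0 Hepes buffer, after 15 min compound preincubation.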
An asterisk follows results filed as active; ? = inconclusive; . = no result given; ! = a repeat was not active; [ ] = another dose, or the depositor's remark. Shown are actives, neighbours in structure and some others; about 2.7% of the full set was active somewhere. Unless noted, calls follow the shape of the dose curve; as a rule, active = well fitted curve in the direction sought with a large enough effect; inconclusive = small, poorly fitted or top-dose-only effect, or another doubt; inactive = no such curve, though single readings can be large; an effect the other way counts as inactive or inconclusive.

SMILES	ERG Ets-DNA blk	Nrf2 inh	Nrf2 ARE act	LDHA block	A549 viability	12-LOX inh
COc1ccc(C2CCCN2C(=O)CSc2nnnn2C2CCCC2)cc1 (stereo not drawn)	.	.	.	-20	.	15%
CC(C)c1cc(=O)oc2cc(OCC(=O)N3CCCCC3)ccc12	.	.	.	-1	.	21%
COc1ccccc1N(CC(O)Cn1cnc2ccccc21)S(=O)(=O)c1ccc(C)cc1 (stereo not drawn)	.	.	.	-1	.	-7%
O=C(Cc1cccs1)N/N=C/c1ccco1	0%	10%	3%	9	-2%	-5%
CCCCOc1ccc(CNC(=O)CCCN2C(=O)CSc3c2c(C)nn3-c2ccccc2)cc1	-8%	29µM*	0%	1	-13%	?
Cc1nnc(SCc2ccc(Cl)cc2)nc1/C=C/N(C)C	-3%	7%	0%	0	?	40µM*
CC(c1nccs1)N(C)C(=O)c1csc2nc(-c3ccccc3Cl)cn12 (stereo not drawn)	.	.	.	.	.	12%
O=C(O)C1(c2cccc(Br)c2)CCCC1	.	.	.	4	.	?
CCOCCCNCc1ccc(F)cc1	.	.	.	3	.	?
CN(C)C(=O)c1cccc(NC(=O)/C=C/c2ccccc2)c1	.	.	.	11	.	?
Nc1c(C(=O)c2ccc(Br)s2)oc2ccccc12	0%	-32%	3.2µM*	-9	-2%	0%
CC1CCCC(C)N1C(=O)Cn1cc(/C=C2/C(=O)Nc3ccccc32)c2ccccc21 (stereo not drawn)	-3%	18µM*	3%	-7	16µM*	.
Cc1ccc(NC(=S)Nc2ccccc2)nc1	.	.	.	0	.	22µM*
O=C(CCOc1ccccc1)OCC(=O)c1cc2ccccc2o1	1%	.	0%	-6	6%	-2%
O=[N+]([O-])c1ccc(S(=O)(=O)Nc2ccncc2)cc1	-3%	-12%	0%	-3	4%	0%
Cc1ccc(Cl)cc1NC1=C/C(=N\S(=O)(=O)c2cccs2)c2ccccc2C1=O	-3%	16µM*	-3%	44	?	-11%
O=C(CCS(=O)(=O)c1ccc(Cl)cc1)Nc1nc(-c2ccncc2)cs1	-3%	5%	11µM*	-12	2%	-14%
OCCC1CN(Cc2nc(-c3ccc(F)cc3)cs2)CCN1CCc1ccccc1 (stereo not drawn)	-6%	?	3%	-5	-14%	-12%
COc1ccccc1NS(=O)(=O)c1cccc(NC(=O)Nc2ccccc2)c1	-10%	2.6µM*	0%	-6	-12%	?
Cc1ccc(NC(=O)c2cc(-n3cnnc3)ccc2Cl)cc1	-2%	-10%	-1%	-13	?	-19%
O=C(Cc1cccs1)Nc1ccc(Cl)c(S(=O)(=O)N2CCOCC2)c1	11%	16µM*	1%	-3	-7%	?
CCOc1ccc(-n2c(-c3ccc(Br)cc3)c[n+]3c2CCCCC3)cc1	-4%	?	1%	-6	-14%	-3%
Cc1ccc(O)c(NC(=O)c2cc(-c3cccnc3)nc3ccccc23)c1	.	.	.	-4	.	-22%
COc1ccc(C(=O)c2sc(Nc3cccc(OC)c3)c(C(=O)Nc3cccc(C)c3C)c2N)cc1	2%	23µM*	7%	0	?	-14%
O=C1C(=O)c2ccc(-c3ccccc3)cc2-c2ccccc21	-2%	21µM*	-3%	46	.	14%
SMILES	ERG Ets-DNA blk	Nrf2 inh	Nrf2 ARE act	LDHA block	A549 viability	12-LOX inh
Cc1cccc(NC2=C/C(=N/S(=O)(=O)c3cccs3)c3ccccc3C2=O)c1	-10%	?	8%	30	?	-10%
O=S1(=O)CCC(N=Cc2cc(Br)ccc2O)C1 (stereo not drawn)	-7%	.	0%	0	6%	28µM*
CN(C)C(=O)CN1CCN(C(C(=O)O)c2c(-c3ccccc3)[nH]c3ccccc23)CC1 (stereo not drawn)	.	.	.	1	.	?
CN1CC(=O)N(C2CCCNCC2)Cc2c(NC3CCCCC3O)ncnc21 (stereo not drawn)	.	.	.	.	.	-23%[6.33 µM]
COc1ccc(NC(=O)c2ccc(COc3ccccc3Br)o2)cc1OC	1%	23µM*	7%	3	-14%	-10%
FC(F)(F)c1cccc(-c2nc(-c3ccncc3)no2)c1	-2%	?	11µM*	3	0%	0%
CCC1S/C(=N/C(=O)NC2CCCCC2)NC1=O (stereo not drawn)	-1%	?	0%	-2	-4%	0%
COc1ccccc1-c1noc(CSc2nnc(Cc3ccccc3)n2-c2ccc(C)c(C)c2)n1	-1%	23µM*	-3%	-2	?	3%
Cc1nnc(NC(=O)c2ccc(S(=O)(=O)N3CCOCC3)cc2)s1	8%	-12%	0%	-1	-2%	-7%
O=C(/C(Br)=C\Nc1ccc(F)cc1)C(F)(F)F	.	.	.	10	.	?
O=C(OCc1noc(-c2ccco2)n1)c1cc(Br)c[nH]1	.	.	.	3	.	25µM*
CCC(c1nnnn1C1CCCCC1)N(Cc1ccco1)Cc1cc2ccc(OC)cc2[nH]c1=O (stereo not drawn)	-5%	23µM*	2%	1	?	?
COc1ccc([N+](=O)[O-])cc1C1NN=C(c2ccccc2O)S1 (stereo not drawn)	2%	?	4.5µM*	-1	-24%	22%
Oc1ccc(/C=N/NC(=S)NC2CC3CCC2C3)cc1 (stereo not drawn)	-8%	?	4%	0	-6%	18µM*
Cc1nc2ccc(S(=O)(=O)Nc3cccc(-c4nc5cccnc5s4)c3C)cc2s1	-9%	23µM*	-3%	-11	-9%	2%
COC(=O)[C@]12CCC(C)(C)C[C@@H]1[C@@H]1C(=O)C=C3[C@@]4(C)C=C(C#N)C(=O)C(C)(C)[C@@H]4CC[C@@]3(C)[C@]1(C)CC2	.	.	.	.	.	9.7µM*
CN1c2ccsc2/C(=N/Nc2ccccc2)CS1(=O)=O	6%	?	7.1µM*	-4	-5%	?
Cc1ccc(NC(=O)CSc2nc3c(cc2C#N)C(=O)CCC3)cc1S(=O)(=O)N(C)C	-2%	?	2%	-2	-3%	-9%
Cc1ccc2nc(/C(C#N)=C\c3ccc(-c4cc(C(=O)O)cc(C(=O)O)c4)o3)[nH]c2c1	.	.	.	25	.	?
CCC(C)(C)c1ccc(OCCCC[n+]2cccc(C)c2C)c(C(C)(C)CC)c1	-3%	5.8µM*	-4%	1	12µM*	-19%
